# Data published in PubChem BioAssay AID720650 (Broad Institute, 2013).
# Unmarked numbers belong to inactive results. Activity calls are given as the source filed them. No rule for the calls is given here.
# Assay: Biochemical counterscreen for C difficile toxins, absence of UDPG, inhibitor dose response (AID 720650)
# Conditions: series mostly up to 19.5 µM
row,SMILES,AC50
1,COC(=O)/C=C/C(=O)Nc1ccc(O)c(Cl)c1,13.6 µM (active)
2,CNC(=O)C[C@H]1CC[C@@H]2[C@@H](COc3ccc(NC(=O)c4cccc(OC)c4)cc3C(=O)N2C)O1,inactive
3,CCCCCCCN1C(N(C)C)=NC[C@@H]1Cc1ccccc1,inactive
4,C/C(CCc1ccccc1)=N\NC(=O)C1C2CCCCC21 (stereo not drawn),inactive
5,CN(C(=O)Cn1c(=O)oc2cc(S(=O)(=O)N3CCCC3)ccc21)C1CCCCC1,inactive
6,O=C(O)c1ccc(/C=N/NC(=S)NCCN2CCOCC2)cc1,inactive
7,CCN1/C(=C2\OC(=S)N(C)C2=O)C=Cc2ccccc21,inactive
8,Cc1ccc(NNC(=O)C2CCC2)cc1C,0.386 µM (active)
9,COc1ccc(Cl)cc1NC(=S)NC1CCCC1,inactive
10,O=C(C[C@@H]1C[C@H]2c3cc(NC(=O)c4ccc5c(c4)OCO5)ccc3O[C@H]2[C@H](CO)O1)NCc1cccc(F)c1,inactive
11,OCC[C@H]1C[C@H](O)[C@@H](O)[C@@]2(Cc3ccccc3CO2)O1,inactive
12,CCCNC(=O)C[C@H]1CC[C@@H]2[C@@H](COc3ccc(NC(=O)c4ccc5c(c4)OCO5)cc3C(=O)N2C)O1,> 39 µM
13,CC1(C)OC2C(O1)[C@@H](CO)O[C@H]2n1cnc2c(N)ncnc21 (stereo partly drawn),inactive
14,CSc1ccccc1NC(=O)C1=CC(c2ccc(C)cc2)=NS(=O)(=O)N1C,inactive
15,Clc1cccc(-c2ccc3ncnc(NCc4cccs4)c3c2)c1,inactive
16,CC(C)CN1CCN(CC#Cc2ccccc2)CC1CCO (stereo not drawn),inactive
17,O=C(NC(=S)NCc1ccccc1)c1cccnc1,inactive
18,CC(C)(Oc1ccc(Cl)cc1)C(=O)NC1CC1,inactive
19,Cc1nn(C)cc1-c1n[nH]c(=S)n1-c1ccc(F)cc1,inactive
20,CCCc1cc(=O)oc2c3c(cc(OCC(=O)NCCCn4ccnc4)c12)OC(C)(C)CC3,inactive
21,CC1(C)CC(=O)C(C=Nc2ccc(N)cc2)=C(O)C1,inactive
22,Cc1ccc(S(=O)(=O)/N=C(/Nc2cccc(O)c2)c2ccccc2)cc1,inactive
23,CNc1nc(C23CC4CC(CC(C4)C2)C3)cs1,inactive
